Consider 21 molecules from PubChem BioAssay (EPA / NIEHS).

Test [1] can be described thus: ATG_PBREM_CIS: Attagene CIS-FACTORIAL HepG2 Assay for human Phenobarbital-responsive Enhancer Module (PBREM) (AID 2282955). Conditions: HepG2 PBREM cis-reporter, Attagene multiplexed transcription; actives raise or lower the signal. The essentials:
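HepG2 cells transiently transfected with multiple cis-regulated reporter units measure endogenous transcription factor activity; 24 h compound exposure. Reporter mRNA quantified by RT-PCR, fluorescent labelling, HpaI digestion and capillary electrophoresis; bidirectional fit versus DMSO.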

Test [2] deals with Paired box protein Pax-6 (Homo sapiens) (UniProt P26367). The test can be described thus: ATG_Pax6_CIS: Attagene CIS-FACTORIAL HepG2 Assay for human Paired Box 6 (PAX6) (AID 2282956). Conditions: HepG2 CIS-FACTORIAL PAX6 reporter transcription, RNA readout; actives raise or lower the signal. In a few lines:
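Transient MRTU transfection of HepG2 → compound exposure 24 h → TriZol RNA, oligo(dT) RT → PCR, 6-FAM primer extension, HpaI cut → capillary electrophoresis; activity fitted both directions against DMSO.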

Test [3] in a line: ATG_PXRE_CIS: Attagene CIS-FACTORIAL HepG2 Assay for human Pregnane X Receptor Element (PXRE) (AID 2282957). Conditions: HepG2 Attagene CIS-FACTORIAL PXRE reporter, mRNA; actives raise or lower the signal. In a few lines:
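HepG2 cells transiently transfected with cis-regulated multiple reporter transcription units; endogenous factor activity measured as reporter mRNA 24 h after dosing. RT-PCR, fluorescent primer extension, HpaI digestion, capillary electrophoresis; bidirectional fit versus DMSO baseline.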

Test [4] can be described thus: ATG_PPRE_CIS: Attagene CIS-FACTORIAL HepG2 Assay for human Peroxisome Proliferator-activated Response Element (PPRE) (AID 2282958). Conditions: HepG2 PPRE cis-element reporter, Attagene transcription factor profiling; actives raise or lower the signal. In a few lines:
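HepG2 cells are transiently transfected with multiplexed cis-promoter reporter units to report endogenous PPAR activity. After 24 h dosing, reporter mRNA is read by RT-PCR and capillary electrophoresis. Fitting is bidirectional against DMSO.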

Test [5] can be described thus: ATG_RORE_CIS: Attagene CIS-FACTORIAL HepG2 Assay for human RAR-related Orphan Receptor Element (RORE) (AID 2282959). Conditions: HepG2 Attagene cis-factorial RORE reporter, mRNA; actives raise or lower the signal. The essentials: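 HepG2 cells carrying transiently transfected cis-regulated reporter units; RORE-driven reporter mRNA quantified 24 h post-dosing by RT-PCR, 6-FAM primer extension, HpaI digestion and capillary electrophoresis. Bidirectional fit versus DMSO.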

A short description of test [6]: ATG_Sox_CIS: Attagene CIS-FACTORIAL HepG2 Assay for human SRY-box transcription factor (SOX) (AID 2282960). Conditions: HepG2 Attagene cis-factorial SOX reporter, mRNA; actives raise or lower the signal. The essentials:
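HepG2 cells transiently transfected with multiple cis-regulated reporter units, then dosed for 24 h. Reporter mRNA quantified by RT-PCR, fluorescent labelling, HpaI digestion and capillary electrophoresis; bidirectional fit versus DMSO.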

Test [7] concerns the target Transcription factor Sp1 (Homo sapiens) (UniProt P08047). The test can be described thus: ATG_Sp1_CIS: Attagene CIS-FACTORIAL HepG2 Assay for human Specificity Protein 1 (Sp1) (AID 2282961). Conditions: HepG2 Sp1 cis-reporter transcription, actives raise or lower the signal. The essentials:
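HepG2 cells transiently transfected with multiplexed cis-regulated reporter constructs, chemical exposure 24 h. Reporter mRNA quantified by RT-PCR with capillary electrophoresis; bidirectional fit relative to DMSO.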

Test [8] is described as follows: ATG_SREBP_CIS: Attagene CIS-FACTORIAL HepG2 Assay for human Sterol Regulatory Element Binding (SREBP) (AID 2282962). Conditions: HepG2 Attagene cis-factorial SREBP reporter, mRNA; actives raise or lower the signal. The essentials: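 Transfected HepG2 (cis-regulated reporter library, endogenous TFs) → compound 24 h → total RNA → oligo(dT) RT → reporter-specific PCR → FAM primer extension, HpaI cut → CE fluorescence. Fit bidirectional vs DMSO.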

For test [9], the target named is Signal transducer and activator of transcription 3 (Homo sapiens) (UniProt P40763). The test can be described thus: ATG_STAT3_CIS: Attagene CIS-FACTORIAL HepG2 Assay for human Signal Transducer and Activator of Transcription 3 (STAT3) (AID 2282963). Conditions: HepG2, Attagene cis-factorial STAT3 reporter transcription; actives raise or lower the signal. In a few lines:
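Transcript-level reporter assay. HepG2 transient MRTU transfection, 24 h exposure, fluorescence detection after RT-PCR and CE; DMSO baseline.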

The nature of test [10]: ATG_TA_CIS: Attagene CIS-FACTORIAL HepG2 Assay for human TA Basal Promoter (AID 2282964). Conditions: HepG2 Attagene CIS-factorial TA basal promoter reporter; actives raise or lower the signal. In a few lines:
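Background internal-marker endpoint from a 52-component HepG2 cis-reporter panel. Cells treated 24 h; reporter transcripts quantified via RT-PCR and CE fluorescence against DMSO baseline.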

Values joined by “and” are separate entries in the source; they are usually repeats but may differ in a detail not shown here. Identical values can stand only once. Some compounds were tested as several samples or in several runs, with calls that do not always agree. Active and inactive are the calls of the source. Rule for the calls: active = hit-call score of the fitted dose curve at least 0.9, where 1 is the maximum; inactive = score below 0.9.

Chain of Paired box protein Pax-6 (Homo sapiens) (P26367 whole entry, looked up): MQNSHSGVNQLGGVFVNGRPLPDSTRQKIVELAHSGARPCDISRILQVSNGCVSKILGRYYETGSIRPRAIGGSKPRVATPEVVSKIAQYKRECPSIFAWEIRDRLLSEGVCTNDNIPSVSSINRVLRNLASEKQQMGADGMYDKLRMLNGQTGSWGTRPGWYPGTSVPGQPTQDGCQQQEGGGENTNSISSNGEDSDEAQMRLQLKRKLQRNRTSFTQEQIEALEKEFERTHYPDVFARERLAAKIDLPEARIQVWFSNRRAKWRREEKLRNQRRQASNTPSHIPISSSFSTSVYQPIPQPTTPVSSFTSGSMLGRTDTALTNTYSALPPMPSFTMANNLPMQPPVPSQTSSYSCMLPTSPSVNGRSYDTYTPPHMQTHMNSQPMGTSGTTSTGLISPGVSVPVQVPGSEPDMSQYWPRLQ
Chain of Signal transducer and activator of transcription 3 (Homo sapiens) (P40763 whole entry, looked up): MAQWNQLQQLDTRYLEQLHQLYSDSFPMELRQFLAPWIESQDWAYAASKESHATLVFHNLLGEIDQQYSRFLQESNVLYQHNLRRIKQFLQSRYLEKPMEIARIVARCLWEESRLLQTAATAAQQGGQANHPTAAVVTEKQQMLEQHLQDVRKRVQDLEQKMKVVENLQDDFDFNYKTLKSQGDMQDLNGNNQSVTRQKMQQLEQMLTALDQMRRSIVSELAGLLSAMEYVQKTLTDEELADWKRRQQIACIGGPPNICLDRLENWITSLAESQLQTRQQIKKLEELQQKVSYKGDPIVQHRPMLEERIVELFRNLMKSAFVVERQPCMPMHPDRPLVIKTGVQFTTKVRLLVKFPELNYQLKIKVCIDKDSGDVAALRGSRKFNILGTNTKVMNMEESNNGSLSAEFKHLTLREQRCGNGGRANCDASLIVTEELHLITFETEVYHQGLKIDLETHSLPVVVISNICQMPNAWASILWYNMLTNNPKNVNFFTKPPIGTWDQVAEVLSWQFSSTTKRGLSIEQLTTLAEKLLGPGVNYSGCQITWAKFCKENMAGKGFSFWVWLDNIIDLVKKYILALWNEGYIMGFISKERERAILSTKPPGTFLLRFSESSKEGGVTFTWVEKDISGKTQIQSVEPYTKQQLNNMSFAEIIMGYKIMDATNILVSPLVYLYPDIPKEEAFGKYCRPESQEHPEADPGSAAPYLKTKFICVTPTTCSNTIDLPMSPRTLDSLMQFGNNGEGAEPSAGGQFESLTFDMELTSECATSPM
Chain of Transcription factor Sp1 (Homo sapiens) (P08047 whole entry, looked up): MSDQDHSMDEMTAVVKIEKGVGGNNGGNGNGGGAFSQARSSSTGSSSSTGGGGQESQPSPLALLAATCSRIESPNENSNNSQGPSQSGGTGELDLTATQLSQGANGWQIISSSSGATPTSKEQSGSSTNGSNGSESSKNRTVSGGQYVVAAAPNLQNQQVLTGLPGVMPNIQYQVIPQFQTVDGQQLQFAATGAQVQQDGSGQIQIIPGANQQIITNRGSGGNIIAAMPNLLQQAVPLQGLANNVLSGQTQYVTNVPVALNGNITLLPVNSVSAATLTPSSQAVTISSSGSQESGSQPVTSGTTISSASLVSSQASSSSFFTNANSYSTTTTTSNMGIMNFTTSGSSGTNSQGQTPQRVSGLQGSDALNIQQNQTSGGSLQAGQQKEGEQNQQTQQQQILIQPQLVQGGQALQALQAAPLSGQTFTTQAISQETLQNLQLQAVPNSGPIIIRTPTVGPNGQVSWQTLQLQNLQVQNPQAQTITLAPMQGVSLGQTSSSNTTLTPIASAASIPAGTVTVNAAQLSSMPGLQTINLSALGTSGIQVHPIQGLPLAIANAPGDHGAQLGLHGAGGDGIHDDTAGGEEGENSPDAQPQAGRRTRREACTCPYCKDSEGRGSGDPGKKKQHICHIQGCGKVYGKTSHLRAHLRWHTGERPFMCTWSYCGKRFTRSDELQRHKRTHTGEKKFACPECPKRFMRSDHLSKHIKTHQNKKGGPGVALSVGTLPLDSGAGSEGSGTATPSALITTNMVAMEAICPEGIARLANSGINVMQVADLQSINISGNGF

By AC50 is commonly meant the concentration at which the activity in the assay is half-maximal. Take `FC(F)(F)C(F)(F)C(F)(F)C(F)(F)C(F)(F)CCI`: the result in test [1], in test [2], in test [4], in [5], in test [6] and in [7] was inactive. Besides, the call in test [8], in test [9] and in [10] was inactive. For the same molecule, the AC50 in test [3] is 39.9 µM (active).

As to `CS(C)(=O)=O`, the result in [1], in test [2], in test [4], in [5], in test [6] and in test [7] was inactive. The outcome in test [8], in test [9] and in test [10] was inactive. Further, the AC50 in test [3] is 4.43 µM (active).

As to `FC(F)(F)C(F)(F)C(F)(F)CI`, the outcome in [1], in [2], in [3], in test [4], in [5] and in [6] was inactive. Further, the outcome in test [7], in [8], in test [9] and in test [10] was inactive.

Consider `CC(CCl)OP(=O)(OC(C)CCl)OC(C)CCl` (centres undefined), for which the outcome in test [1], in [2], in test [4], in [5], in test [6] and in test [7] was inactive. Further, the molecule was called inactive in test [8], in [9] and in [10]. The AC50 in test [3] is 3.53 µM (active).

On to `Cc1cc(C)cc(O)c1`, for which the result in [1], in test [2], in test [3], in test [4], in test [5] and in test [6] was inactive. Further, the molecule was called inactive in test [7], in test [8], in [9] and in [10]. Also, in [3], the AC50 was 64.5 µM (active).

In the case of `CC/C=C\CCOC(C)=O`, the result in test [1], in test [2], in [4], in test [5], in test [6] and in test [7] was inactive. Also, the molecule was classed as inactive in test [8], in test [9] and in test [10]. Besides, the AC50 in [3] is 70 µM (active).

For the molecule `COC(OC(C)=O)c1ccccc1` (centres undefined), the result in test [1], in [2], in test [3], in test [4], in test [5] and in [6] was inactive. For the same molecule, the call in test [7], in test [8], in [9] and in test [10] was inactive.

`Nc1cc(Cl)c(N)c(Cl)c1`: the result in test [1], in test [2], in test [4], in test [5], in [6] and in test [7] was inactive. Besides, the call in test [8], in [9] and in test [10] was inactive. For the same molecule, in test [3], the concentration at half-maximal activity (AC50) is 37 µM (active).

`OCC(F)(F)C(F)(F)C(F)(F)C(F)(F)C(F)(F)C(F)F`: the outcome in test [1], in test [2], in test [3], in test [4], in test [5] and in test [6] was inactive. In addition, the molecule was called inactive in test [7], in test [8], in test [9] and in test [10].

Turning to `FC(F)(F)C(F)(F)C(F)(F)N(C(F)(F)C(F)(F)C(F)(F)F)C(F)(F)C(F)(F)C(F)(F)F`, the result in test [1], in [2], in test [3], in [4], in test [5] and in test [6] was inactive. Also, the call in test [7], in test [8], in test [9] and in test [10] was inactive.

For `COC(=O)CCC(F)(F)C(F)(F)C(F)(F)C(F)(F)F`, the result in test [1], in test [2], in test [3], in [4], in test [5] and in test [6] was inactive. Further, the call in test [7], in test [8], in test [9] and in test [10] was inactive.

Regarding `O=S(=O)(OCCOC(F)(F)F)C(F)(F)F`, the outcome in test [1], in test [2], in [3], in [4], in [5] and in test [6] was inactive. Besides, the molecule was called inactive in test [7], in test [8], in [9] and in [10].

As for `O=C(CC(=O)C(F)(F)C(F)(F)F)C(F)(F)F`, the result in [1], in test [2], in [3], in test [5], in test [6] and in test [7] was inactive. The outcome in [8], in [9] and in test [10] was inactive. Besides, the AC50 in [3] is 76.4 µM (active); in test [4], 51.2 µM (active) and 64 µM (active).

In the case of `CNC(=S)NC`, the outcome in test [1], in test [2], in [4], in [5], in test [6] and in test [7] was inactive. The molecule was called inactive in [8], in test [9] and in test [10]. In [3], the AC50 is 24.9 µM (active).

`O=C(O)C(F)(F)C(F)(F)C(F)(F)C(F)(F)C(F)(F)C(F)(F)C(F)(F)C(F)(F)Cl`: the outcome in test [1], in test [3], in test [6], in test [7], in [8] and in test [9] was inactive. Also, the molecule was classed as inactive in test [10]. For the same molecule, the AC50 was 59.1 µM (active) and 50 µM (active) in test [2]; 13.7 µM (active) in test [3]; 39.2 µM (active) and 35.4 µM (active) in [4]; 28.4 µM (active) and 57.9 µM (active) in test [5]; 50 µM (active) in test [10].

Regarding `C1COCCN1`, the outcome in test [1], in test [2], in test [3], in test [5], in test [6] and in test [7] was inactive. Also, the call in [8], in [9] and in [10] was inactive. For the same molecule, in [3], the AC50 is 27.2 µM (active).

In the case of `CO[Si](OC)(c1ccccc1)c1ccccc1`, the result in [1], in [2], in test [4], in [5], in [6] and in [7] was inactive. Also, the result in test [8], in [9] and in [10] was inactive. Moreover, the AC50 in [3] was 18.1 µM (active).

With `C=CC/C=C/C/C=C/C/C=C/C`, the result in test [1], in test [2], in [3], in test [4], in test [5] and in test [6] was inactive. The molecule was classed as inactive in test [7], in test [8], in test [9] and in test [10].

`FC(F)(Br)C(F)(F)C(F)(F)C(F)(F)C(F)(F)C(F)(F)Br`: the result in test [1], in test [2], in test [3], in [4], in [5] and in test [6] was inactive. In addition, the molecule was classed as inactive in test [7], in [8], in test [9] and in test [10].

As to `CCc1ccc(C(c2ccc(CC)cc2)C(Cl)Cl)cc1`, the result in [1], in [2], in [4], in test [5], in test [6] and in [7] was inactive. Moreover, the molecule was called inactive in test [8], in test [9] and in test [10]. For the same molecule, in [3], the concentration at half-maximal activity (AC50) is 2.28 µM (active).

As for `FC(F)(F)C(F)(F)C(F)(F)C(F)(F)C(F)(F)C(F)(F)CCS`, the result in test [1], in test [2], in test [3], in test [4], in test [5] and in test [6] was inactive. Besides, the outcome in test [7], in [8], in test [9] and in [10] was inactive.
